# Assay outcomes (PubChem)
# Tg IFNy HTS = inhibitors of Toxoplasma gondii growth with IFN-gamma; Toxoplasma gondii growth in IFN-gamma-treated host cells; hits give low values; activity change, negative = inhibition, % (no concentration beside the values); hit rate 3.8% among 69,000; in the data active = activity change below about -70%, passing the limit was not always enough;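 note: host cells are HeLa cells infected with Toxoplasma gondii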
# Starred values were filed as active, the others as inactive; i = inactive; ! = not confirmed by another sample. The entries come from a sample that favours hits as a whole.
SMILES,Tg IFNy HTS
Cc1cccc(-c2nnc(-c3nc(NCc4ccccc4)c4ccccc4n3)o2)c1,-107.2*
COc1cccc(S(=O)(=O)N(C)C[C@@H]2OCc3ccccc3-c3c(n(C)c4ccccc34)C(=O)N([C@@H](C)CO)C[C@@H]2C)c1,-43.4
Cc1ncc(C(=O)N2CCC(O)(CN(C)C)C2)c(-c2ccccc2)n1 (stereo not drawn),-4.7
O=C1CCCN1CC1CN(CC2CCOC2)Cc2nccn2C1 (stereo not drawn),0.1
COC(=O)c1sccc1S(=O)(=O)Nc1ccc(Nc2ccccc2)cc1OC,-1.3
O=C(Cn1ncc2c(N3CCCC3)ncnc21)Nc1cccc(Cl)c1,-54.7
CCCN1CCc2nc(SCc3nc(-c4cccc(Cl)c4)oc3C)[nH]c(=O)c2C1,12.8
COc1cc(C)c(S(=O)(=O)Nc2cccc(-c3nncn3C)c2)cc1C,14.0
Cc1cccc(Nc2nc(C(=O)NCc3ccccc3Cl)nc3ccccc23)c1,-58.9
CCc1ccccc1NS(=O)(=O)c1cc2c3c(c1)CCN3C(=O)CC2,-52.2
Cc1cc(=O)oc2c(O)c(O)ccc12,7.1
CCOc1ccc(Nc2nc(-c3nnc(-c4cccc(C)c4)o3)nc3ccccc23)cc1,36.0
COC(=O)c1c(C)nn(-c2ccccc2)c1-c1cc(C)on1,-1.0
C1=C/COCc2cc(ccc2OCCN2CCCC2)Nc2nccc(n2)-c2cccc(c2)COC/1,-85.3*
NC(=O)C1(N2CCCCC2)CCN(c2ncc(NC(=O)c3ccc(Cl)cc3)cc2C(=O)O)CC1,2.3
Cc1nn(C)c(C)c1-c1ccc(=O)n(CC(=O)NCc2cccc(Cl)c2)n1,-8.6
Cc1ccc(NC(=O)c2ccc3ccc(N4CCN(C(=O)CN(C)C)CC4)n3c2)nc1,6.8
CCOCC1CN(C(=O)c2cc(C)on2)Cc2cn(CC3CC3)nc21 (stereo not drawn),-2.3
Cc1ccc(NC(=O)CCC(=O)OC(C)C(=O)c2ccccc2)cc1C (stereo not drawn),5.3
COc1ccccc1N1CCN(C(=O)c2cc3cccnc3n(Cc3ccccc3)c2=O)CC1,28.2
CC(=O)N1CCCc2cc(C(O)CN3CCN(c4ccc5c(c4)OCCO5)CC3)ccc21 (stereo not drawn),-23.3
CC(C)Oc1ccc(-c2noc(-c3c(O)c4cc(Cl)ccc4[nH]c3=O)n2)cc1,-5.7
CC12CCC3c4ccc(O)cc4CCC3C1C[C@H](O)[C@@H]2O (stereo partly drawn),8.2
Cc1ccccc1CNC(=O)CN1CCCCC1CCN1CCOCC1 (stereo not drawn),2.0
COC(=O)c1c(NCCc2c[nH]c3ccccc23)c2cc(F)ccc2[nH]c1=O,-99.4*
SMILES,Tg IFNy HTS
CC1(C)CC(=O)c2c(C(F)(F)F)nn(-c3ccc(C(N)=O)c(NC4CCC(O)CC4)c3)c2C1 (stereo not drawn),-77.5*
CC(C)N(CC1COc2ccccc2O1)C(=O)c1cc(C2CC2)[nH]n1 (stereo not drawn),-49.0
Cc1ccc(NC(=O)CC(=O)N(C)C(C)c2nccs2)cc1 (stereo not drawn),0.8
CCOc1ccc2ccccc2c1CN(C)Cc1noc(C)n1,0.8
Cc1c(NC(=O)c2ncoc2-c2ccc(F)cc2)c(=O)n(-c2ccccc2)n1C,-32.2
COc1ccccc1OCC(=O)N1CCC[C@]2(C[C@@H](OC)CO2)C1,4.3
Cc1ccc(-c2cc(O)c3c(c2)CN(C(=O)CCN2CCCO2)CCO3)s1,-75.4*
O=C(O)CSc1nc2cc(Cl)ccc2s1,-106.8*
CCCCC1CCC(C(=O)Nc2cc(C)nn2-c2ncnc3c2cnn3-c2ccc(C)cc2C)CC1 (stereo not drawn),20.6
COc1ccc(Cl)cc1C(=O)NCCc1csc(-c2cccc(F)c2)n1,-90.1*
CC1CCc2cc(F)ccc2N1C(=O)CSc1ncc(-c2ccccc2)n1C1CCCC1 (stereo not drawn),-80.1*
c1ccc2ncc(CC3CNCCOC3)cc2c1 (stereo not drawn),15.8
COc1ccc(CN2CCO[C@@H]3CN(C(C)=O)CC[C@@H]3C2=O)cc1,-12.9
Cc1ccc(C(=O)Nc2ccc3c(c2)CCC(=O)N3CC(C)C)c(C)c1,-65.1
CCc1cn[nH]c1C1CCN(C(=O)c2cccc3c2NCCC3)CC1,-2.6
Cc1nc(C)n(CC(C)C(=O)NC(C)(C)CN2CCCCC2C)n1 (stereo not drawn),-47.7
COc1ccc(Cc2cnc(NC(=O)Cc3nc4nc(C)cc(=O)n4[nH]3)s2)cc1,-24.6
Cn1cc(N2C[C@@H]3CN(c4ccccn4)C[C@H]3C2=O)cn1,-87.1*
Fc1cnc(N2CCO[C@H]3CN(Cc4ccc(Cl)c(F)c4)C[C@@H]32)nc1,-4.5
O=C1N(CC2CC2)C(c2ccccc2)C12CCNCC2 (stereo not drawn),-4.8
Fc1ccc(-c2cn[nH]c2-c2cnn(Cc3ccccc3)c2)cc1,-20.0
CCC(=O)N1C[C@@H]2CN(c3cnccn3)CC[C@H]2C1,4.2
O=C(COc1ccccc1)N1CCC2(CC1)Nc1ccc(Cl)cc1-n1cccc12,-84.1*
COc1ccc(-c2nc(CSc3nc4c(c(=O)[nH]3)CN(Cc3ccccc3)CC4)c(C)o2)cc1,-77.3*
CC#CCN1CCC=C(CN(C)C(=O)/C=C/c2ccccc2)C1,-0.9
SMILES,Tg IFNy HTS
CCCN(C)C[C@@H]1Oc2cc(/C=C/c3ccccc3)ccc2S(=O)(=O)N([C@@H](C)CO)C[C@H]1C,-90.8*
COc1ccc2c(c1)cc(C(=O)NCc1ncc[nH]1)n2C,30.5
CCOC(=O)c1nc(NCc2ccc3c(c2)OCO3)c2ccccc2n1,9.2
COc1ccc2[nH]cc(CCNc3ccc(S(=O)(=O)c4ccc(C)c(C)c4)nn3)c2c1,-4.2
CS(=O)(=O)N1CCn2cc(CNC(=O)C3CCC3)nc2C1,-1.5
CC(C)C(=O)NCc1csc(C2CCCN(C(=O)c3ccc(F)cc3)C2)n1 (stereo not drawn),16.3
CN(C)CCOCc1cncc2c1CCN(C(=O)c1cccs1)C2,0.5
Cc1cccc(CN2CCN(Cc3ccc(-c4ccccn4)cc3)CC2)c1,-3.7
CCn1c(-c2cc(NC(=O)c3cncc(Br)c3)n[nH]2)cc2ccccc21,-103.3*
CCCN1C(=O)CCc2cc(NS(=O)(=O)c3ccc(Cl)c(Cl)c3)ccc21,-52.1
CC1=NOC(C)(C(=O)N2CCc3onc(-c4ccc(F)c(F)c4)c3C2)C1 (stereo not drawn),1.9
Cc1nc(N2CCN(C)CC2)ncc1C(=O)N1[C@@H]2CC[C@H]1CNC(=O)C2,-0.3
CC(=O)Nc1ccc(C2CC(=O)Nc3c2c(C)nn3Cc2cccc(C)c2)cc1 (stereo not drawn),4.9
COC(=O)Cn1c(-c2ccccc2)cn2c3c(=O)n(C)c(=O)n(C)c3nc12,-7.8
COc1ccc(-c2ccccc2[C@@H]2[C@@H](C#N)N(C(=O)NC(C)C)[C@H]2CO)cc1,23.9
O=C(Cc1ccc(F)cc1)N1CCC2(CC1)Nc1ccc(Cl)cc1-n1cccc12,-59.4
COCC(=O)Nc1cccc(-c2ccccc2Cl)c1,6.9
CCc1cc(C(C)NC(=O)c2ccc(-n3cnnc3)cc2)on1 (stereo not drawn),3.1
CC(=O)Nc1ccc(NC(=O)Cn2c(=O)cc(C(=O)N3CCOCC3)c3ccccc32)cc1,7.7
COc1ccc(C)cc1NC(=O)Nc1ccc(-c2nc(-c3cc(C)ccc3C)co2)cc1,-72.0*
Cc1cnc(CNC(=O)CC2COCCN2)cn1 (stereo not drawn),4.5
c1ccc(CNc2nc(NCc3ccccc3)c3ccccc3n2)cc1,-107.9*
Cn1cc(Cc2nc(C3CC3)n[nH]2)c2ccccc21,7.6
C[C@H]1CCCCO[C@@H](CN(C)C(=O)C2CCCCC2)[C@@H](C)CN([C@@H](C)CO)C(=O)c2cc(NS(=O)(=O)c3ccccc3)ccc2O1,-30.6
Cn1cc(C2COC3(CCN(Cc4cccnc4)CC3)C2)cn1 (stereo not drawn),41.7
COc1ccc(-c2nc(Cn3ccn4nc(-c5ccccc5)cc4c3=O)c(C)o2)cc1,-28.5
COc1ccc(OCC(=O)NCCc2csc(-c3ccc(F)cc3)n2)cc1,51.3
COc1cccc(-c2nc3cnccn3c2NCCC(=O)NC2CCN(C)CC2)c1,-17.8
